PubChem BioAssay AID720518 (National Center for Advancing Translational Sciences (NCATS), 2013)
Records with an inconclusive call do not appear. A call without a number means that no potency is given here. The source made the active and inactive calls. Calls come from the whole dose curve.

Assay: qHTS for Inhibitors of Cell Surface uPA Generation: Wild-type Protective Antigen (WT-PrAg) Counterscreen for Cherry-picked Compounds
Conditions: cells, WT protective antigen toxicity counterscreen; series mostly up to 115 µM

Compound | Potency
O=C(Cn1cnc2c(OCc3ccccc3)ncnc21)NCCCN1CCCC1=O | inactive
CC(=O)COc1ccc2c(-c3cccc([N+](=O)[O-])c3)cc(=O)oc2c1 | inactive
O=C(NC1CCCC1)c1nc2c(nnn2Cc2ccccc2Cl)c(=O)[nH]1 | inactive
Cn1cnc([N+](=O)[O-])c1Sc1ccc(Br)cc1 | inactive
CCOc1cc(C)c(S(=O)(=O)N2CCCCC2)cc1C | inactive
O=C(CCS(=O)(=O)c1ccc2c(c1)NC(=O)CS2)NCc1cccs1 | inactive
CSCC[C@H](NC(=O)[C@H](Cc1ccccc1)n1c(=O)[nH]c2ccccc2c1=O)C(=O)N1CCC[C@@H]1C(=O)O | inactive
Cc1cccc(NC(=O)C2CCCN(S(=O)(=O)c3ccc4[nH]c(=O)ccc4c3)C2)c1 (configuration not stated) | inactive
O=C(/C=C/c1cccc(F)c1)Nc1cc(S(=O)(=O)N2CCOCC2)ccc1Cl | inactive
O=C1CCCc2ccccc2N1Cc1ccc(F)cc1 | inactive
Cc1ccc2[nH]c(CN3CCN(C)C(CCO)C3)c(C)c2c1 (configuration not stated) | inactive
Cc1ccc(C)c(NC(=O)CCN2CCN(c3ccccc3F)CC2)c1 | inactive
O=C(CCCOc1ccc(Cl)cc1Cl)NCc1ccncc1 | inactive
O=[N+]([O-])c1ccc(C[n+]2cccc(O)c2)cc1 | inactive
COc1cc(/C=N/NC(=O)c2cc(-c3ccco3)nc3ccccc23)cc(OC)c1O | inactive
Cc1ccc(CN2CCN(Cc3cc4ccccc4o3)CC2CCO)cc1 (configuration not stated) | inactive
COc1ccc(N2CCN(C(=O)COc3ccc4c(C)c(C)c(=O)oc4c3C)CC2)cc1 | inactive
